The text below walks through data of the antibiotic and cytotoxicity screens of Wong et al. (2023).

SMILES strings stand for the structures. Out of some 39,000 compounds screened, about 3,300 (8.5%) were called active. The list comes from a sample in which actives are over-represented; it also holds similar structures and randomly drawn compounds.

The test system of the test is HepG2. As to the kind of experiment: cytotoxicity call (relative viability < 0.9). The conditions noted are these: 10 µM.
Regarding `C[C@@H]1CN([C@@H](C)CO)C(=O)Cc2cc(NC(=O)CCN3CCOCC3)ccc2O[C@@H]1CN(C)C(=O)NC1CCCCC1`, the cytotoxicity call is “inactive”.
Take `C[C@@H]1CCCCO[C@@H](CN(C)S(=O)(=O)c2ccc(Cl)cc2)[C@@H](C)CN([C@@H](C)CO)C(=O)c2cc(NS(=O)(=O)c3cccs3)ccc2O1`: the cytotoxicity call is “inactive”.
Under `C[C@H](CO)N1C[C@H](C)[C@H](CN(C)S(C)(=O)=O)Oc2ccc(NC(=O)CCN3CCOCC3)cc2CC1=O` stands “inactive”; under `COc1ccc(NC(=O)N(C)C[C@@H]2Oc3c(NC(=O)c4ccc(-c5nccs5)cc4)cccc3C(=O)N([C@@H](C)CO)C[C@H]2C)cc1`, “inactive”.
Under `O=c1cc(Cl)[nH]c(=O)[nH]1` stands “inactive”; under `S=C1NCNCN1`, “inactive”; under `CN1C(=O)c2cc(NS(=O)(=O)c3cccc(F)c3)ccc2OC[C@H]2O[C@@H](CC(=O)NCCN3CCCCC3)CC[C@H]21`, “inactive”.
With `C[C@@H]1CCCCO[C@@H](CN(C)Cc2ccc(C(F)(F)F)cc2)[C@H](C)CN([C@@H](C)CO)C(=O)c2cc(NC(=O)Nc3ccccc3)ccc2O1` the entry was “inactive”; with `O=c1[nH]cc(S(=O)(=O)N2CCN(c3ccccc3F)CC2)c(=O)[nH]1`, “inactive”; with `CO[C@@H]1CN(C)C(=O)c2cc(NC(=O)NC3CCCCC3)ccc2OC[C@H](C)N(CCc2ccccc2)C[C@H]1C`, “active”.
Regarding `C[C@@H]1CN([C@H](C)CO)C(=O)CCCn2nncc2CO[C@@H]1CN(C)C(=O)Nc1ccc2c(c1)OCCO2`, the cytotoxicity call is “inactive”.
Under `COc1ccc(S(=O)(=O)Nc2ccc3c(c2)C(=O)N([C@@H](C)CO)C[C@@H](C)[C@@H](CN(C)S(=O)(=O)c2ccc(Cl)cc2)OCCCC[C@H](C)O3)cc1` stands “inactive”; under `COCCOC(=O)N1C(=O)[C@@]2(c3cc(C#CC4(O)CCCCCC4)ccc31)[C@H](C(=O)NC[C@H](O)c1ccccc1)[C@H]1C(=O)O[C@H](c3ccccc3)[C@H](c3ccccc3)N1[C@@H]2c1ccc(OCCO)cc1`, “inactive”; under `CCCN1C(C)=C(C(=O)OC)[C@@H](c2cccc([N+](=O)[O-])c2)C(C(=O)ON2CCC(c3ccccc3)(c3ccccc3)CC2)=C1C`, “active”.
With `Nc1c(C(=O)O)cnc2nc(N3CCOCC3)nn12` the entry was “inactive”; with `O=C(N[C@H](c1ccc(Cl)cc1)c1ccccn1)C1CCN(CCOc2ccc(Cl)cc2Cl)CC1`, “inactive”.
Under `C[C@@H]1CCCCO[C@H](CN(C)C(=O)c2ccncc2)[C@H](C)CN([C@@H](C)CO)C(=O)c2cc(NS(=O)(=O)c3ccc(Cl)cc3)ccc2O1` stands “inactive”.
`CC(C)CC#Cc1ccc2c(c1)O[C@H](CN(C)C(=O)Cc1ccccn1)[C@@H](C)CN([C@H](C)CO)S2(=O)=O`: the cytotoxicity call is “inactive”.
For `C[n+]1cc2c3c(ccc2c2ccc4cc5c(cc4c21)OCO5)OCO3.[Cl-]`, the cytotoxicity call was “active”.
Under `C[C@@H]1CN([C@H](C)CO)C(=O)CCCn2cc(nn2)CO[C@@H]1CN(C)C(=O)C1CC1` stands “inactive”.
Regarding `C[C@H]1CN([C@@H](C)CO)C(=O)Cc2cc(NC(=O)Nc3cccc4ccccc34)ccc2O[C@H]1CN(C)Cc1ccncc1`, the cytotoxicity call was “inactive”.
With `C[C@@H]1CN([C@@H](C)CO)C(=O)c2cc(NS(=O)(=O)c3cccs3)ccc2O[C@@H](C)CCCCO[C@H]1CN(C)Cc1ccc(C(F)(F)F)cc1` the entry was “inactive”; with `COC[C@@H]1c2nnn(C)c2CCN1S(=O)(=O)c1cn(C)cn1`, “inactive”.
Under `C[C@@H]1CN([C@H](C)CO)C(=O)c2cc(NS(=O)(=O)c3ccc(Cl)cc3)ccc2O[C@@H](C)CCCCO[C@@H]1CN(C)Cc1ccc(C(F)(F)F)cc1` stands “inactive”; under `COc1ccc([Si](C)(C)[C@H]2[C@H](CCn3cc([C@H](O)c4ccccc4)nn3)O[C@@]3(C(=O)N(Cc4cccc(N5CCC5=O)c4)c4ccccc43)[C@@H]2C)cc1`, “inactive”.
Under `C[C@@H]1CCCCO[C@@H](CN(C)C(=O)Nc2ccc(F)cc2)[C@@H](C)CN([C@H](C)CO)C(=O)c2cc(NC(=O)c3ccncc3)ccc2O1` stands “inactive”; under `O=C1O[C@@H](c2ccccc2)[C@@H](c2ccccc2)N2[C@@H](c3ccc(O)cc3)[C@]3(C(=O)Nc4ccccc43)[C@@H](C(=O)Nc3nc4ccccc4s3)[C@H]12`, “inactive”; under `C[C@H](CO)N1C[C@H](C)[C@H](CN(C)C(=O)Nc2cccc3ccccc23)OCCCC[C@H](C)Oc2ccc(NC(=O)C3CCCCC3)cc2C1=O`, “active”.
`Cc1ccc(S(=O)(=O)N(C)C[C@H]2OCCCC[C@@H](C)Oc3ccc(NC(=O)NC4CCCCC4)cc3C(=O)N([C@H](C)CO)C[C@@H]2C)cc1`: the cytotoxicity call is “inactive”.
On to `CC(C)(C)[S@](=O)N1Cc2cc(C(=O)N3CCCCC3)nc(-c3cccc(-c4cccc(C#N)c4)c3)c2[C@@H]1CCO`, for which the cytotoxicity call is “inactive”.
With `C[C@@H]1CN([C@@H](C)CO)C(=O)c2cc(NC(=O)Nc3ccc(F)cc3)ccc2O[C@@H](C)CCCCO[C@@H]1CN(C)S(=O)(=O)c1ccc(Cl)cc1` the entry was “inactive”.
Under `COc1ccc(S(=O)(=O)N(C)C[C@H]2Oc3ccc(NC(=O)Nc4c(C)noc4C)cc3CC(=O)N([C@@H](C)CO)C[C@@H]2C)cc1` stands “inactive”; under `C[C@H](CO)N1C[C@H](C)[C@H](CN(C)C(=O)Nc2ccc(C(F)(F)F)cc2)Oc2ccc(NC(=O)Cc3ccccc3)cc2C1=O`, “active”.
With `C[C@@H]1CN([C@H](C)CO)C(=O)c2cc(NC(=O)Nc3cccc4ccccc34)ccc2O[C@@H](C)CCCCO[C@H]1CN(C)Cc1ccc2c(c1)OCO2` the entry was “active”; with `C[C@H](CO)N1C[C@H](C)[C@H](CN(C)C(=O)Nc2cccc3ccccc23)Oc2ccc(NC(=O)NC3CCCCC3)cc2CC1=O`, “inactive”; with `CC(C)=CCCC(C)=CCCC(C)=CCCC(C)=CCCC(C)=CCCC(C)=CCCC(C)=CCCC(C)=CCCC(C)=CCO`, “inactive”.
Regarding `C[C@H](CO)N1C[C@H](C)[C@H](CN(C)CC2CCCCC2)OCCCC[C@H](C)Oc2ccc(NS(=O)(=O)c3ccc(F)cc3)cc2C1=O`, the cytotoxicity call was “active”.
With `COc1ccccc1CNC(=O)C[C@@H]1C[C@@H]2c3cc(NC(=O)NC4CCCC4)ccc3O[C@@H]2[C@@H](CO)O1` the entry was “inactive”; with `COc1ccc(cc1)S(=O)(=O)N1C[C@]2(C1)CN([C@@H](CO)c1c2c2ccc(cc2n1C)OC)C(=O)c1cccnc1`, “inactive”; with `CN1CCC(=C2c3ccccc3CC(=O)c3sccc32)CC1.O=C(O)C=CC(=O)O`, “inactive”.
Under `C[C@@H]1CN([C@@H](C)CO)C(=O)c2cccc(NS(=O)(=O)c3ccccc3)c2O[C@@H]1CN(C)S(=O)(=O)c1cn(C)cn1` stands “inactive”.
With `C[C@@H]1CN([C@@H](C)CO)C(=O)c2cc(NC(=O)CCCN(C)C)ccc2O[C@@H]1CN(C)Cc1ccncc1` the entry was “inactive”; with `C[C@H]1CN([C@@H](C)CO)C(=O)c2cc(NS(=O)(=O)c3ccc(Cl)cc3)ccc2O[C@H]1CN(C)Cc1ccc(-c2ccccc2)cc1`, “inactive”.
Take `COc1ccc2c3c(n(c2c1)C)[C@@H](CO)N(C[C@]13CN(Cc2ccncc2)C1)C(=O)CN1CCOCC1`: the cytotoxicity call is “inactive”.
Under `C[C@H]1CN([C@@H](C)CO)C(=O)c2cc(C#CC3(O)CCCC3)cnc2O[C@H]1CN(C)S(=O)(=O)c1ccc(F)cc1` stands “inactive”; under `Oc1c(Cl)cc(Cl)c2cccnc12`, “active”.
With `CS(=O)(=O)OCCCCOS(C)(=O)=O` [listing 1 of 2 here] the entry was “inactive”; with `CS(=O)(=O)OCCCCOS(C)(=O)=O` [listing 2 of 2 here], “inactive”.
Regarding `C[C@H]1CN([C@@H](C)CO)C(=O)Cc2cc(NC(=O)Nc3ccc4c(c3)OCO4)ccc2O[C@@H]1CN(C)Cc1ccc(-c2ccccc2)cc1`, the cytotoxicity call is “active”.
With `C[C@@H]1CN([C@@H](C)CO)C(=O)c2cc(NC(=O)Cc3ccccc3)ccc2O[C@@H](C)CCCCO[C@H]1CN(C)Cc1ccccc1` the entry was “inactive”; with `C[C@@H]1CCCCO[C@@H](CN(C)S(=O)(=O)c2ccc(Cl)cc2)[C@@H](C)CN([C@@H](C)CO)C(=O)c2cc(NS(=O)(=O)c3ccccc3)ccc2O1`, “inactive”.
Under `COC(=O)CC1C2(C)CC34OC5(C)OC6(C7C(=C(O)C(C)C)C(=O)OC(c8ccoc8)C7(C)C(OC(C)=O)C(OC(C)=O)C6(O5)C13C)C(OC(C)=O)C4(O)C2OC(=O)C(C)C` (stereo not given) stands “inactive”; under `C[C@H]1CN([C@@H](C)CO)C(=O)c2cc(NS(=O)(=O)c3ccc(Cl)cc3)ccc2O[C@@H]1CN(C)S(C)(=O)=O`, “inactive”.
With `COc1ccc2c3c([nH]c2c1)[C@H](CO)N(C[C@]13CCN(CC1)CC1CCCCC1)C(=O)Nc1c(noc1C)C` the entry was “inactive”.
For `C[C@H](CO)N1C[C@H](C)[C@@H](CN(C)S(=O)(=O)c2cccs2)OCCCC[C@H](C)Oc2ccc(NC(=O)Cc3ccccc3)cc2C1=O`, the cytotoxicity call was “inactive”.
Under `C[C@H](CO)N1C[C@H](C)[C@@H](CN(C)S(=O)(=O)c2ccc(Cl)cc2)Oc2ccc(NC(=O)Cn3cnnn3)cc2C1=O` stands “inactive”; under `O=C(C[C@@H]1CC[C@@H]2[C@H](COC[C@H](O)CN2S(=O)(=O)c2ccc(F)cc2)O1)NCCN1CCCCC1`, “inactive”; under `COc1ccc(CN(C)C[C@@H]2Oc3ccc(NC(=O)Nc4cccc5ccccc45)cc3CC(=O)N([C@@H](C)CO)C[C@@H]2C)cc1`, “active”.
Consider `NC[C@H]1CN(Cc2ccc(F)cc2)CCO1`, for which the cytotoxicity call is “inactive”.
With `Cc1ccccc1S(=O)(=O)N1C[C@H](O)COC[C@H]2O[C@H](CC(=O)NCc3ccccc3Cl)CC[C@@H]21` the entry was “inactive”; with `C[C@H](CO)N1C[C@H](C)[C@H](CN(C)S(=O)(=O)c2ccc(F)cc2)OCCCC[C@H](C)Oc2ccc(NC(=O)Cc3ccccc3)cc2C1=O`, “inactive”.
With `COC(=O)/C=C/C(=O)O` the entry was “inactive”.
Under `O=C(C1=C[C@@H](c2csc3ccccc23)C[C@@H](OCc2ccc(CO)cc2)O1)N1CCN(Cc2ccc3c(c2)OCO3)CC1` stands “active”.
With `O=C(NCc1nc2ccccc2[nH]1)C1=C[C@@H](c2ccc(C(F)(F)F)cc2)C[C@@H](OCc2ccc(CO)cc2)O1`, the cytotoxicity call is “inactive”.
Under `C[C@@H]1CCCCO[C@@H](CN(C)C(=O)CCCN(C)C)[C@@H](C)CN([C@H](C)CO)C(=O)c2cc(N(C)C)ccc2O1` stands “inactive”; under `CNC[C@H]1Oc2c(NS(=O)(=O)c3cn(C)cn3)cccc2C(=O)N([C@@H](C)CO)C[C@H]1C`, “inactive”; under `C[C@H](CO)N1C[C@H](C)[C@H](CN(C)Cc2ccc(C(F)(F)F)cc2)OCCCC[C@H](C)Oc2ccc(NC(=O)NC3CCCCC3)cc2C1=O`, “inactive”.
With `CCCNc1nc(=O)c(C)n[nH]1` the entry was “inactive”; with `OCCN1CCN(CCCN2c3ccccc3Sc3ccc(Cl)cc32)CC1`, “active”; with `C[C@H](CO)N1C[C@H](C)[C@@H](CN(C)S(=O)(=O)c2ccc(Cl)cc2)OCCCC[C@H](C)Oc2ccc(NC(=O)CCC(F)(F)F)cc2C1=O`, “inactive”.
